DT40 TDP1 CPT – growth inhibition of DT40 Tdp1-/-;hTDP1 cells with camptothecin (screen for TDP1 inhibitors); chicken DT40 Tdp1-/-;hTDP1 cells + 20 nM CPT, ATP luminescence, 48 h; Potency, µM (doses to about 46.2 µM), actives largely listed as inhibitors; 420,000 tested, 12% active; AID 686979; note: nearly all actives have a fitted effect of over 55% in size
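Cell growth measured by CellTiter-Glo luminescence after a minimum 48 h, 37 C compound exposure with 20 nM CPT in Tdp1-knockout DT40 cells stably expressing hTDP1, seeded 400/well; qHTS titration format.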
TDP1 inh – TDP1 (human) enzyme inhibition | Q9NUW8 | recombinant TDP1, AlphaScreen DNA substrate cleavage | Potency, µM (doses to about 130 µM), hits mostly inhibitors | 350,000 tested, 0.28% active | AID 485290; note: nearly all actives have a fitted effect of over 40% in size
Target sequence (Q9NUW8 whole entry, looked up): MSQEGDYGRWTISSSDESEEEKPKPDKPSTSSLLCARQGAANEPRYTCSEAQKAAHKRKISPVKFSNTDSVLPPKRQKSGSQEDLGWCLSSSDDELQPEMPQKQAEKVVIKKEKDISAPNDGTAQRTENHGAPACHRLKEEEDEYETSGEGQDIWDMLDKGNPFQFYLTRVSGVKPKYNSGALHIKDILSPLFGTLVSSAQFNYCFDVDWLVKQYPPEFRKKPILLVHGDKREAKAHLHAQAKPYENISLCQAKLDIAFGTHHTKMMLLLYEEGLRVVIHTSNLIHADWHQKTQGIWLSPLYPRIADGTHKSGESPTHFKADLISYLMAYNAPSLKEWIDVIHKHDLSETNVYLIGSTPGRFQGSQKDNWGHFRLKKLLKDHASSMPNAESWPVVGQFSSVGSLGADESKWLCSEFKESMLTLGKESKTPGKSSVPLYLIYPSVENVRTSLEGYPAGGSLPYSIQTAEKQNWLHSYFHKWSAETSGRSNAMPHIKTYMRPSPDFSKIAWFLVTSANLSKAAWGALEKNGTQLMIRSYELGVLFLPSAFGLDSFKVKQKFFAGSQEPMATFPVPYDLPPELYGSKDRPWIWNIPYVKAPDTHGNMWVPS
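Tdp1 1 nM final; 15 min RT w/ cpd; substrate 15 nM, 5 min; beads 10 ug/ml, 10 min; AlphaScreen read. Neg ctrl: no enzyme.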
VP16 counter – Gal4-VP16 reporter inhibition counter-screen. Drosophila S2 Gal4-VP16 UAS-luciferase, luminescence, 20 h. Potency, µM (series often up to 53.6 µM), most hits filed as inhibitors. 310,000 tested, 3.5% active. AID 2546;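 note: Gal4-VP16 expression switched on by copper sulfate through the metallothionein promoter; nearly all actives have a fitted effect of over 50% in size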
RORgamma inh – inhibitors of mouse ROR gamma transcriptional activity. P51450. Drosophila S2 Gal4-RORgamma UAS-luciferase reporter, 20 h. Potency, µM (highest dose often 53.6 µM), hits mostly inhibitors. 310,000 tested, 5.4% active; note: nearly all actives have a fitted effect of over 60% in size
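Drosophila S2 cells stably expressing Gal4-DBD/mouse RORγ fusion under metallothionein promoter plus UAS-luciferase; compound 1 h, then 700 uM CuSO4 induction for 20 h at ambient temperature; inhibition read as reduced luminescence.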
TDP1 cell noCPT – qHTS for Inhibitors of human tyrosyl-DNA phosphodiesterase 1 (TDP1): qHTS in cells in absence of CPT; 420,000 tested, 15% active; DT40 Tdp1-/- hTDP1 cells, no CPT, ATP luminescence, 48 h; Potency, µM (top dose mostly 46.2 µM), most hits filed as inhibitors; AID 686978, 2013; note: nearly all actives have a fitted effect of over 55% in size
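Cells were dispensed at 400 per well, compounds added by pin tool, plates incubated ≥48 hr at 37 °C, then CellTiter-Glo added for 30 min at room temperature before luminescence reading. Line: DT40 Tdp1-/- complemented with hTDP1; camptothecin omitted.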
A number is an active result; 0 = inactive; ? = inconclusive; - = not tested or not shown; [ ] = dose if it differs, or a comment. Rows were chosen to be rich in hits. Some 19% of all compounds tested hit in one or more screens of this group. Calls come from the whole dose curve; as a rule, active = well fitted curve in the direction sought with a large enough effect; inconclusive = small, poorly fitted or top-dose-only effect, or another doubt; inactive = no such curve, though single readings can be large; an effect the other way counts as inactive or inconclusive.

SMILES	DT40 TDP1 CPT	TDP1 inh	VP16 counter	RORgamma inh	TDP1 cell noCPT
O=S(=O)(c1ccc(Cl)cc1)c1cc(Cl)c(Cl)cc1Cl	-	0	0	0	-
COC(=O)C1=C(c2ccc(F)cc2OCc2ccccc2)C[C@@H]2CC[C@H]1N2C(=O)NCc1ccccc1OC	25.9µM	0	-	-	?
O=C1CN=C(c2ccc(Br)cc2)c2c(sc3c2CCCC3)N1CCN1CCCCC1	10µM	0	0	0	5.8µM
C=C(C)CN1CC[C@]23c4c5ccc(O)c4O[C@H]2c2[nH]c4ccccc4c2C[C@@]3(O)C1C5	-	0	0	0	-
COC(=O)C1=C(c2ccc(F)cc2OCc2ccccc2)C[C@@H]2CC[C@H]1N2C(=O)NCc1ccco1	?	0	-	-	?
COC(=O)C1=C(c2ccc(F)cc2OCc2ccccc2)C[C@@H]2CC[C@H]1N2C(=O)NCC1CC1	7.31µM	0	-	-	8.2µM
Cn1c(NN=O)nc2ccccc21	?	0	?	0.035µM	?
O=C(c1cc(C(=O)NCc2ccccc2)c(=O)n(Cc2ccccc2)c1)c1cc(Cl)ccc1O	7.3µM	0	0	?	8.2µM
CCC(=O)c1ccc(OCC(=O)N2CCN(CC(=O)Nc3ccccc3C(F)(F)F)CC2)cc1	?	0	-	-	15µM
CN(Cc1ccccc1)C1CCCN(C(=O)COc2ccccc2Cl)C1 (centres undefined)	?	0	0	0	16µM
CC[C@]12CC[C@H](O)CC1=CCC1C2CC[C@]2(C)C(=O)CCC12 (some centres undefined)	?	0	-	-	?
O=c1c2ccccc2nc(/C=C\c2cccc(Br)c2)n1-c1ccc(O)cc1	?	0[12.3 µM]	-	-	?
COC(=O)C1=C(c2ccc(F)cc2F)C[C@@H]2CC[C@H]1N2C(=O)NCCOc1ccccc1	23µM	0	-	-	?
CC(C)c1ccc(OCC(=O)Nc2cc(-c3nc4ncccc4o3)ccc2Cl)cc1	?	0	-	-	6.51µM
C[C@H](NC(=O)[C@@H](N)Cc1ccc(O)cc1)C(=O)N[C@@H](Cc1ccccc1)C(=O)N[C@@H](Cc1ccccc1)C(N)=O	0[4.12 µM]	0	-	-	0[4.12 µM]
CC(=O)O[C@@]12CO[C@@H]1C[C@@H](O)[C@@]1(C)C(=O)[C@H](O)C3=C(C)[C@@H](OC(=O)[C@H](O)[C@@H](NC(=O)c4ccccc4)c4ccccc4)C[C@@](O)([C@@H](OC(=O)c4ccccc4)C12)C3(C)C (some centres undefined)	0.0461µM	-	?	?	0.0651µM
CCC(c1nnnn1-c1ccc2c(c1)OCCO2)N1CCC(n2c(=O)[nH]c3ccccc32)CC1 (centres undefined)	10µM	-	-	-	9.2µM
Cn1c(=O)oc(=O)c2ccccc21	0	-	-	-	0
O=C(NCc1ccccc1)N1CCc2c(sc3c2CCCC3)C1c1ccccc1 (centres undefined)	?	0	-	-	16µM
Oc1ccc(-c2cccnc2)cc1CNC1CN2CCC1CC2 (centres undefined)	0	-	-	-	0
OC1(c2ccccc2)CCNC2CCCCC21 (centres undefined)	18µM	-	0	0	?
Cc1cccc(CN2CCCC(C(=O)c3ccc(C(F)(F)F)cc3)C2)n1 (centres undefined)	?	0	7.9µM	2.8µM	18µM
Cc1cccc(CN2C(=O)CN=C(c3ccccc3Cl)c3cc(Cl)ccc32)c1	23µM	0	-	-	23µM
c1ccc(-c2nn(-c3ccccc3)[n+](-c3ccccc3)n2)cc1	0.58µM	-	-	-	0.41µM
NC1CCCCC1N=Cc1c(O)n(CCc2ccc(F)cc2)c(=O)[nH]c1=O (centres undefined)	?	0	0	0[10 µM]	18µM
SMILES	DT40 TDP1 CPT	TDP1 inh	VP16 counter	RORgamma inh	TDP1 cell noCPT
COc1ccccc1-n1c(/C=C/c2ccc(O)cc2)nc2ccccc2c1=O	?	-	0	0	?
COP(=O)(OC)C1(O)C(=O)Nc2ccc(Br)cc21 (centres undefined)	16µM	0	?	?	?
Cc1oc(-c2cccc(Cl)c2)nc1CN1CCC(C(=O)NC(C)c2ccccc2)CC1 (centres undefined)	4.11µM	0	-	-	4.61µM
CCSC(=O)Cl	-	0	0	0	-
O=P(Oc1ccccc1)(Oc1ccccc1)c1ccccc1	?	?	0	0	16µM
O=c1c2ccccc2nc(/C=C/c2ccc(O)c(O)c2)n1-c1ccccc1	?	-	0	0	26µM
CCc1ccc2c(CN3CC=C(c4ccccc4)CC3)cc(=O)oc2c1	?	0	0	0	16µM
CCC(=O)N1N=C(c2c(O)n(CCc3ccccc3)c(=O)[nH]c2=O)CC1c1ccc(OC)c(OC)c1 (centres undefined)	?	-	0	0	?
CC(C)Sc1nnc([C@@H](N)Cc2ccccc2)o1	0	0	11µM	0	0
COC(=O)C1=C(c2ccc(-c3ccccc3)c(F)c2)C[C@@H]2CC[C@H]1N2C(=O)NCc1ccco1	7.3µM	0	-	-	6.5µM
O=c1[nH]c(=S)n(CCC2=CCCCC2)c(O)c1/C=N/N1CCOCC1	0	-	0	?	0
COc1ccccc1CNCCc1cccc(Cl)c1	18µM	-	-	-	15µM
COC(=O)C1=C(c2ccc(-c3ccccc3)c(F)c2)C[C@@H]2CC[C@H]1N2C(=O)NCCOc1ccccc1Cl	?	0	-	-	?
O=C(Cn1ncc2c3ccccc3n(Cc3ccccc3)c2c1=O)N1CCC2(CC1)OCCO2	-	0	0	0	-
CN1C2CCC1CC(OC(=O)c1ccc(Cl)cc1)C2 (centres undefined)	?	0	0	0	?
O=c1c2ccccc2nc(/C=C/c2ccc(F)cc2)n1-c1ccccn1	?	0	0	0	18µM
CCCCOc1ccc(C(=O)NCCc2csc(-c3ccc(OC)cc3)n2)cc1	4.6µM	0	-	-	4.1µM
CC(Cc1ccccc1)NCCn1cnc2c1c(=O)n(C)c(=O)n2C (centres undefined)	0	-	-	-	?
CCOc1c(P(=S)(N(C)C)N(C)C)c(C)nn1-c1ccccc1	0	0	0	0	0
O=C(COc1ccccc1)N1CCN(Cc2c[nH]c3ccccc23)CC1	3.7µM	0	0	0	8.2µM
O=C(N[C@@H]1CN2CCC1CC2)c1cc(Cl)cc2[nH]cnc12	-	0	0	0	-
CNC(=O)Oc1ccccc1C(=O)Nc1ccccc1	?	0	0	?	?
CC(=O)c1ccccc1NC(=O)C1C2CCC(O2)C1C(=O)O (centres undefined)	-	0	0	0	-
Cc1oc(-c2ccccc2F)nc1CS(=O)CC(=O)N1CCC2(CC1)OCCO2 (centres undefined)	0	0	0	0	0
CN1CCc2cc3c(cc2C1)OCO3	0	-	-	-	0
CC1CCCN(C(=O)c2ccc(N3CC4CC(C3)c3cccc(=O)n3C4)c([N+](=O)[O-])c2)C1 (centres undefined)	0	0	0	0	0
COc1cc(C2c3cc4c(c(O)c3CC3COC(=O)C32)OCO4)cc(OC)c1O (centres undefined)	0.071µM	0	-	-	?
O=C1NC(=O)N(c2ccccc2)C(=O)/C1=C\c1ccc([N+](=O)[O-])o1	-	-	0	0	-
O=c1c(C=NCCN2CCNCC2)c(O)n(C2CCCCC2)c(=O)n1C1CCCCC1	16µM	0	0	?	?

Screens (PubChem)
